# “And” between values parts separate entries of the source, which are not always exact repeats. Equal entries are not always repeated. The source made the active and inactive calls.
# How the values were obtained:
# [1] = tested on: PRMT1 (protein arginine N-methyltransferase 1); assay: small molecules binding arginine methyltransferase PRMT1 – biochemical, small-molecule microarray, 635 nm fluorescence, primary screen (AID 1088); details: higher = more signal;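 note: binding of Prmt1 protein to compounds spotted on small-molecule microarray slides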
# [2] = growth effects on S. cerevisiae YJM789 – YJM789 clinical isolate, OD600, 24 h, basal, primary screen (AID 1089); details: higher = more signal, called active from +8 up or from −8 down;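 note: growth of clinical yeast isolate S. cerevisiae YJM 789 seeded 1000 cells per well; test concentration not given here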
# [3] = S. pombe growth modifiers, basal conditions – strain 972, OD600, 24 h, no modulator, primary screen (AID 1090);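 note: basal condition with compound alone and no growth modifier present; test concentration not given here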; details: S. pombe 972 growth, higher = more signal, called active from +8 up or from −8 down
# [4] = budding yeast growth modifiers under rapamycin – strain BY4716, OD600, 96 h, primary screen (AID 1091); note: test concentration not given here; details: S. cerevisiae BY4716 + rapamycin, higher = more signal, called active from +8 up or from −8 down
# [5] = target: Torsin-1A-interacting protein 2 (Homo sapiens) (UniProt Q8NFQ8); assay: small molecules binding lysate-expressed LULL1 – cell lysate, human LULL1 lysate, 635/667 nm fluorescence, primary screen (AID 1092); details: small-molecule microarray, hLULL1 lysate binding, 635 nm fluorescence; higher = more signal;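 note: probe is lysate of COS7 cells overexpressing human LULL1; score merges per-feature 667 nm fluorescence with signal-to-noise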
# [6] = optical density change of DRC41 E. coli – strain DRC41, OD650, 24 h, E. coli filamentation project, primary screen (AID 1093);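 note: MC1000 strain lacking acrAB efflux and sulA so SOS filamentation is blocked; test concentration not given here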; details: E. coli DRC41 growth, higher = more signal, called active from +8 up or from −8 down
# [7] = probe aLefty2 binding to arrayed compounds – biochemical, biotinylated probe, 635/667 nm fluorescence, primary screen (AID 1094); details: small-molecule microarray, higher = more signal;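 note: score merges spot fluorescence near 667 nm with spot signal-to-noise ratio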
# [8] = tested on: Noggin (protein binding on small-molecule microarray); assay: small molecules binding Noggin protein – biochemical, 635/667 nm fluorescence, primary screen (AID 1095); details: 635 nm fluorescence, higher = more signal;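 note: score merges 667 nm feature fluorescence with signal to noise over triplicate slides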
# [9] = target: Neurogenic locus notch homolog protein 3 (Homo sapiens) (UniProt Q9UM47); assay: small molecules binding NOTCH3 protein – biochemical, 635/667 nm fluorescence, primary screen (AID 1096); details: small-molecule microarray, 635 nm fluorescence, higher = more signal
# [10] = probe aEGFR binding to arrayed compounds – biochemical, biotinylated probe, 635/667 nm fluorescence, primary screen (AID 1097); details: small-molecule microarray, higher = more signal;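 note: probe is a biotinylated anti-EGFR antibody binding compounds printed on slides; score combines fluorescence near 667 nm and signal to noise of each spot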
# [11] = tested on: Plasmodium falciparum Sir2 (PF13_0152, Sir2A); assay: Plasmodium falciparum Sir2A binding compounds – biochemical, small-molecule microarray, 635 nm fluorescence, primary screen (AID 1098); details: fluorescence 635 nm, higher = more signal;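 note: score merges spot fluorescence intensity with its signal-to-noise ratio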
# [12] = probe aDKK1 binding to arrayed compounds – biochemical, biotinylated probe, 635/667 nm fluorescence, primary screen (AID 1099); details: small-molecule microarray, higher = more signal;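 note: score merges 667nm spot fluorescence with signal to noise across triplicate slides; reference of the scale not given here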
# [13] = probe aCHRDL2 binding to arrayed compounds – biochemical, biotinylated probe, 635/667 nm fluorescence, primary screen (AID 1100); details: small-molecule microarray, higher = more signal
# [14] = change in splice reporter luminescence, either direction, cell-based, HEK293, spliceosome inhibition project, primary screen (AID 1101); details: HEK293 splicing luciferase reporter, 24 h, higher = more signal, called active from +8 up or from −8 down;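 note: HEK293 cells carrying a splicing-competent luciferase reporter gene; test concentration not given here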
# [15] = target: Fibroblast growth factor 10 (Homo sapiens) (UniProt O15520); assay: compounds binding fibroblast growth factor 10 – biochemical, small-molecule microarray, 635 nm fluorescence, primary screen (AID 1102); details: FGF10 binding, fluorescence 635 nm, higher = more signal
# [16] = tested on: glycogen synthase kinase-3 (GSK3A per assay name; protocol says GSK3B); assay: compounds binding glycogen synthase kinase-3 – biochemical, small-molecule microarray, 635 nm fluorescence, GSK3A, primary screen (AID 1103); details: fluorescence 635 nm, higher = more signal; note: the record names both GSK3A and GSK3B
# [17] = target: Epidermal growth factor receptor (Homo sapiens) (UniProt P00533); assay: compounds binding epidermal growth factor receptor – biochemical, small-molecule microarray, 635 nm fluorescence, primary screen (AID 1104); details: EGFR binding, higher = more signal;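 note: score merges 667 nm emission intensity with spot signal to noise over triplicate slides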
# [18] = target: Follistatin-related protein 3 (Homo sapiens) (UniProt O95633); assay: compounds binding follistatin-related protein 3 – biochemical, small-molecule microarray, 635 nm fluorescence, primary screen (AID 1105); details: FSTL3 binding, higher = more signal;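 note: score merges emission near 667 nm and signal to noise per printed spot across three slides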
# [19] = target: Dickkopf-related protein 1 (Homo sapiens) (UniProt O94907); assay: small molecules binding DKK1 protein – biochemical, small-molecule microarray, 635 nm fluorescence scan, primary screen (AID 1106); details: higher = more signal;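 note: score merges emission near 667 nm with signal to noise over three replicate slides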
# [20] = tested on: Inhibin beta A chain (activin A); assay: small molecules binding activin A – biochemical, small-molecule microarray, 635 nm fluorescence scan, primary screen (AID 1107); details: INHBA, higher = more signal;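 note: mouse activin A protein probed at 4.33 µg/mL on printed slides; score merges bound-protein fluorescence near 667 nm with spot signal-to-noise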
# Follistatin-related protein 3 (Homo sapiens), sequence (O95633 whole entry, looked up): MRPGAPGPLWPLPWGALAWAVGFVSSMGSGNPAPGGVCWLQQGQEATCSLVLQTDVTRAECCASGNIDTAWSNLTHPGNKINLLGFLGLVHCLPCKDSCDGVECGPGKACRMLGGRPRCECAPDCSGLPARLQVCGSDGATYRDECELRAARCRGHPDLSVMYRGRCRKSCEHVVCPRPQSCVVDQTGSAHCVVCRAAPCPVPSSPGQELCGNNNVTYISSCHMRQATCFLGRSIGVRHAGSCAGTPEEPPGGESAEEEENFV
# Fibroblast growth factor 10 (Homo sapiens), sequence (O15520 whole entry, looked up): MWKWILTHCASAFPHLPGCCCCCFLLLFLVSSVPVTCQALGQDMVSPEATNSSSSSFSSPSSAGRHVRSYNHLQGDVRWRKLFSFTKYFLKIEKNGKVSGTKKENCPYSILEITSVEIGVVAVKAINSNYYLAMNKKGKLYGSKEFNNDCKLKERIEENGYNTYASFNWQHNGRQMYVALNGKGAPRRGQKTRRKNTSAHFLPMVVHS
# Epidermal growth factor receptor (Homo sapiens), sequence (P00533 whole entry, looked up): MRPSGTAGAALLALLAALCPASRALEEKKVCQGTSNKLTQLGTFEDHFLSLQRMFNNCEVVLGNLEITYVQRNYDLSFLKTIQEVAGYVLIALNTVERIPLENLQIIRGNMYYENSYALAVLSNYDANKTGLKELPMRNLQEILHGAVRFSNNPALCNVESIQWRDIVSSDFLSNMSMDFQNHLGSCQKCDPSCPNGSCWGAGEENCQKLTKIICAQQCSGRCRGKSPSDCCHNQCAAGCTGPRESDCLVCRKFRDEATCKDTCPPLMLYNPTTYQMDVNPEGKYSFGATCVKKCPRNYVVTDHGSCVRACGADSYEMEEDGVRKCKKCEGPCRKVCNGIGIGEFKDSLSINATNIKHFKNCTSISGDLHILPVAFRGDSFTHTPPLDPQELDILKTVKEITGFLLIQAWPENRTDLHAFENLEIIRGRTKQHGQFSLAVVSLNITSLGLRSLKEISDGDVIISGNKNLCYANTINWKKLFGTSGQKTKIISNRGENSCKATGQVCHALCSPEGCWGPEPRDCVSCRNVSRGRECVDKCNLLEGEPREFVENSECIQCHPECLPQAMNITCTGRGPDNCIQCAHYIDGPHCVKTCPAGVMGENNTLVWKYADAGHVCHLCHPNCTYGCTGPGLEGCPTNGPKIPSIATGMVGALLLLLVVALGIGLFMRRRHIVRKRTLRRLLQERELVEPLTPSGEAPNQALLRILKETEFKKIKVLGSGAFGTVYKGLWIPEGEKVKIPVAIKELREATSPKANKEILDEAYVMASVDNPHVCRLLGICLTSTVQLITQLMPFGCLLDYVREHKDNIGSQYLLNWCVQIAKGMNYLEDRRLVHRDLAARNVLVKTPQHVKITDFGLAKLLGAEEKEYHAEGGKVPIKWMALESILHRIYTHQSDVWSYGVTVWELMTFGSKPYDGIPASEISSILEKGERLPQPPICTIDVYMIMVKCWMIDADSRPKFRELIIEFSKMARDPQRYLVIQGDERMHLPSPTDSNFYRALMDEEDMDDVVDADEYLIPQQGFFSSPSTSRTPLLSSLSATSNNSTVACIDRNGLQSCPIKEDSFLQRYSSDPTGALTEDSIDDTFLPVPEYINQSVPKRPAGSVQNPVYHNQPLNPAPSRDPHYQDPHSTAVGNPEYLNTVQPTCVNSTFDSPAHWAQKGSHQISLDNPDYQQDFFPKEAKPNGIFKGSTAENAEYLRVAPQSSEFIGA
# Dickkopf-related protein 1 (Homo sapiens), sequence (O94907 whole entry, looked up): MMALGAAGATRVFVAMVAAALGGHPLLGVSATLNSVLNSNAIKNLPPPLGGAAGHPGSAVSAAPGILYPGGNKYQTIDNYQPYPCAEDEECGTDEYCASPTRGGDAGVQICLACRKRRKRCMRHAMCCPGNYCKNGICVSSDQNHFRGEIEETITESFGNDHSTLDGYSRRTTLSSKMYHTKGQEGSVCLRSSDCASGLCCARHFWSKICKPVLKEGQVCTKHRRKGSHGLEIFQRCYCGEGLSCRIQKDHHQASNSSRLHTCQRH
# Neurogenic locus notch homolog protein 3 (Homo sapiens), sequence (Q9UM47 whole entry, looked up): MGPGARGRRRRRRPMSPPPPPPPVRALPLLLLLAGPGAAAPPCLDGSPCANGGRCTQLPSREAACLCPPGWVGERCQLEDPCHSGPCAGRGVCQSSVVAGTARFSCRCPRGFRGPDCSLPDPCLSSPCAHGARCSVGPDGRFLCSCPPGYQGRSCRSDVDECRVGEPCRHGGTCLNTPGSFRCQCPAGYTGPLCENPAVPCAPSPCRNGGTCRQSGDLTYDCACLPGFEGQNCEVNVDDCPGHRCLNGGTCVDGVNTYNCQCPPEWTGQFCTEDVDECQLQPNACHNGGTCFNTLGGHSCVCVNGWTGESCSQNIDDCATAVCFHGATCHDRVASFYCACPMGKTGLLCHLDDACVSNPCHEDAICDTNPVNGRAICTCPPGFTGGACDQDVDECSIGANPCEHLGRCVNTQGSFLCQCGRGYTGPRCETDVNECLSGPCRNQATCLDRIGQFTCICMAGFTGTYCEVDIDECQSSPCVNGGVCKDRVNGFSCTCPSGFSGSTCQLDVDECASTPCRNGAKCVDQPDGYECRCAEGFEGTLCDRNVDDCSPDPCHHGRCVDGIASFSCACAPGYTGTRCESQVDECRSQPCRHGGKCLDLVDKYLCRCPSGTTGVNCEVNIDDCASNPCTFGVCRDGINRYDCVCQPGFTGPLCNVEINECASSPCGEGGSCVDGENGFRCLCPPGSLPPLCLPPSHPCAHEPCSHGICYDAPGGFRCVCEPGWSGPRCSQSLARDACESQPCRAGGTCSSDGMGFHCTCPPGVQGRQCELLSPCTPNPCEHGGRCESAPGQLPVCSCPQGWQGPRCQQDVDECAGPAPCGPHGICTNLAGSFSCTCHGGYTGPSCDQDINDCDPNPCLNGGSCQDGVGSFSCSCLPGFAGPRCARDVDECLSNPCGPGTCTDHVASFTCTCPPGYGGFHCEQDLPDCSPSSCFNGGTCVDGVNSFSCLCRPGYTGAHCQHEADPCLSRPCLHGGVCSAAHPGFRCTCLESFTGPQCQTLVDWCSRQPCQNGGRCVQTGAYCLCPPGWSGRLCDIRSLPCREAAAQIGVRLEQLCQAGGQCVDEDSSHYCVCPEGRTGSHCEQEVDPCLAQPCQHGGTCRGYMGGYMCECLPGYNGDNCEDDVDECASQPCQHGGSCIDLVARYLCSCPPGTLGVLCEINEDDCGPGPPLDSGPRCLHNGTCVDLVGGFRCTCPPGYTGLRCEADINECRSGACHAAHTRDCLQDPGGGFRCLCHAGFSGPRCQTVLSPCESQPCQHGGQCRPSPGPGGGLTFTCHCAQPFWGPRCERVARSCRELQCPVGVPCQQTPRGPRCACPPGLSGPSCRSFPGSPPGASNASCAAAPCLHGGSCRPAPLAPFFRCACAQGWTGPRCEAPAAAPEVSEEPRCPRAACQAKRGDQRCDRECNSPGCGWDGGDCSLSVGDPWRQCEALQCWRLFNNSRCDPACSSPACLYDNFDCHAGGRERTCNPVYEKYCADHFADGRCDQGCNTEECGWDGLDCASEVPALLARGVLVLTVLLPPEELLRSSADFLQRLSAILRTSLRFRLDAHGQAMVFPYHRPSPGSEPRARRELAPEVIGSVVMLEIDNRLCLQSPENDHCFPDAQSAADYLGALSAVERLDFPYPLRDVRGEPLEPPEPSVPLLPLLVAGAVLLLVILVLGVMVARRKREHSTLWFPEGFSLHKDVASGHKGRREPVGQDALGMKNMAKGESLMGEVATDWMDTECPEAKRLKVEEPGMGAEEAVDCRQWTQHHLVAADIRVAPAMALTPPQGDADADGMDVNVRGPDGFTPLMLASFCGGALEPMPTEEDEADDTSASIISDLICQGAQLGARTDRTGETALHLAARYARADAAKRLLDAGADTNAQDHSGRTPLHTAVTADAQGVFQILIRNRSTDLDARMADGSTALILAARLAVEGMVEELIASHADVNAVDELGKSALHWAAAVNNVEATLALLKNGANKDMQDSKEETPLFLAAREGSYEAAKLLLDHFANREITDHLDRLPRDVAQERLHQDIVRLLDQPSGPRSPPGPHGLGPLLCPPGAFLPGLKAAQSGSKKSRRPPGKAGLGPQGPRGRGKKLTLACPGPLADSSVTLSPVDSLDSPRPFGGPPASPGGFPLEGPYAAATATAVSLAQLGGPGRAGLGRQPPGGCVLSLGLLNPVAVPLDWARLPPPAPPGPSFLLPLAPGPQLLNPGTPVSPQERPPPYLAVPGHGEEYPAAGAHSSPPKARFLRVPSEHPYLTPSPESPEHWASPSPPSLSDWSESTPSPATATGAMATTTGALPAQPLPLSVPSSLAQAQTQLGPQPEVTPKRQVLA
# Torsin-1A-interacting protein 2 (Homo sapiens), sequence (Q8NFQ8 whole entry, looked up): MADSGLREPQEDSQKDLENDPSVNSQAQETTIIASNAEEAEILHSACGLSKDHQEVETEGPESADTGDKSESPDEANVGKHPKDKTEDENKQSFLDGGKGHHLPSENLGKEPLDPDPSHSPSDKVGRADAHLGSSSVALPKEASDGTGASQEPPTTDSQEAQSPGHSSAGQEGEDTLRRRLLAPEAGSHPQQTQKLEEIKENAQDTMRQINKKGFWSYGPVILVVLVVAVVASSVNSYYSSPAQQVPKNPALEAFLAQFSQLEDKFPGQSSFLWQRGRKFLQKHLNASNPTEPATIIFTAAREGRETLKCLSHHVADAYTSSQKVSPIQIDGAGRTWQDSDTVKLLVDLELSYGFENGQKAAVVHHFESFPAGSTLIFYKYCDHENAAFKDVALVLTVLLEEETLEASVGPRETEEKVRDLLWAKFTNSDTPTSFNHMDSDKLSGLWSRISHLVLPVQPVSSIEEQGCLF
SMILES,composite z-score [1],z-score [2],z-score [3],z-score [4],composite z-score [5],z-score [6],composite z-score [7],composite z-score [8],composite z-score [9],composite z-score [10],composite z-score [11],composite z-score [12],composite z-score [13],z-score [14],composite z-score [15],composite z-score [16],composite z-score [17],composite z-score [18],composite z-score [19],composite z-score [20]
C=CCN(Cc1ccccc1)C(=O)C1N(CCCCCCO)C(=O)C2C(C(=O)O)C3C=CC21O3 (stereo not given),-0.487 and -1.4,0.101 (inactive) and -1.39 (inactive),0.624 (inactive) and -0.642 (inactive),-0.889 (inactive) and -1.51 (inactive),1.83 and 1.79,-0.142 (inactive) and 1.19 (inactive),-0.0265 and 0.0515,-1.9 and -1.38,-1.59 and -0.439,-0.322 and -0.246,0.751 and 0.912,-0.0659 and -0.197,0.991 and 0.926,-0.679 (inactive) and -1.35 (inactive),-1.02 and -2.08,-0.973 and -1.08,-1.7 and -1.71,-1.49 and -1.67,-1.79 and -4,-1.29 and -2.29
CC(CO)N1C(=O)[C@@H]2C3C(=O)OCCC=C[C@H]3OC23C=CCN(C(C)(C)C)C(=O)[C@@H]13 (stereo not given in full),-0.577 and 0.254,0.581 (inactive) and -1.45 (inactive),0.605 (inactive) and -0.779 (inactive),0.819 (inactive) and -0.544 (inactive),-0.326 and 2.17,-0.586 (inactive) and -0.513 (inactive),-0.176 and 0.0028,-0.808 and 0.16,-0.431 and 0.289,-0.295 and -0.117,-0.117 and -0.15,-0.216 and 0.073,0.254 and 0.178,0.612 (inactive) and -0.541 (inactive),-0.941 and 0.229,-0.875 and 0.449,-0.839 and -0.726,-0.464 and 0.008,-0.476 and -0.008,0.298 and 1.11
Cc1ccc(S(=O)(=O)OC[C@@H]2CN3[C@@H](CC[C@@H](C)[C@@H]3c3ccc(Br)cc3)C(=O)O2)cc1,0.353 and 1.4,-0.464 (inactive) and 0.544 (inactive),-0.252 (inactive) and 0.102 (inactive),-0.182 (inactive) and 0.777 (inactive),0.454 and 0.845,0.199 (inactive) and -0.206 (inactive),-0.0389 and -0.205,0.0884 and 0.47,-0.0776 and 0.686,0.0519 and -0.0671,0.257 and 0.321,0.151 and 0.128,-0.234 and -0.289,0.479 (inactive) and 0.402 (inactive),0.0993 and 0.625,0.0442 and 0.372,0.352 and 0.49,0.0546 and 0.262,0.235 and 0.46,0.758 and 0.354
CCOC(=O)NN=C1C[C@@H](O)[C@@H](O)[C@@H]2[C@@H]3C(=O)N(Cc4ccccc4)C(=O)[C@@H]3CC[C@@H]12,0.249,0.872 (inactive),0.117 (inactive),0.552 (inactive),-0.572,-1.68 (inactive),-0.217,0.406,0.639,-0.282,0.454,-0.287,-0.655,0.477 (inactive),0.118,0.304,0.542,0.59,0.355,-0.208
COC(=O)C1=C(C)N(Cc2ccccc2)[C@]23O[C@](C(=O)OC)(C(=O)N2[C@@H]1c1ccccc1)[C@@H](c1ccccc1)[C@@H]3C(=O)c1ccccc1,0.618 and 0.917,-1.15 (inactive) and -0.583 (inactive),-3.18 (inactive) and -1.19 (inactive),-1.82 (inactive) and -0.776 (inactive),0.869 and 0.031,-0.0517 (inactive) and 0.951 (inactive),-0.185 and 0.0062,0.115 and 0.974,0.58 and 0.216,0.0557 and -0.0428,-0.104 and 0.177,0.107 and 0.263,-0.0791 and -0.347,-1.55 (inactive) and -0.5 (inactive),0.0494 and 0.417,0.338 and -0.145,0.0596 and 0.511,0.208 and 0.524,0.217 and 0.967,-0.431 and 1.21
C=CC[C@@H](O)c1ccc(O)c(F)c1,-0.508 and -0.514,0.442 (inactive) and -0.907 (inactive),-0.6 (inactive) and -1.52 (inactive),-0.389 (inactive) and -1.67 (inactive),-0.471 and -1.19,0.336 (inactive) and 1.94 (inactive),-0.0329 and -0.0221,-2.36 and -0.702,-1.4 and -0.883,-0.384 and -0.381,0.358 and 0.514,-0.388 and -0.293,0.92 and 0.751,-0.55 (inactive) and -1.23 (inactive),-1.38 and -0.756,-1.43 and -0.85,-1.81 and -1.65,-2.63 and -1.02,-1.95 and -0.898,-2.07 and -0.334
